# Records with an inconclusive call do not appear. Unmarked numbers belong to inactive results. Activity calls are given as the source filed them. Calls come from the whole dose curve; as a rule, active = well fitted cell-killing curve with a large enough effect; inconclusive = small, poorly fitted or top-dose-only effect; inactive = flat fitted curve, though single readings scatter.
# Assay: qHTS of pediatric cancer cell lines to identify multiple opportunities for drug repurposing: Confirmatory screen for SK-N-SH cells (AID 1347129);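 note: cells exposed to compound for 48 h before viability read; nearly all actives have a fitted effect of over 60% in size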;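 for activity change, negative = cytotoxic: plate controls were DMSO for no effect and bortezomib control for full effect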
# Settings: SK-N-SH neuroblastoma cell viability; series mostly up to 46.1 µM; activity change, negative = cytotoxic: at the top concentration
# From the text: Drug repurposing or repositioning has been offered as a strategy for drug development in oncology programs. This approach has special potential for childhood cancers and other rare or orphan diseases, where the expected return on new drug development has been a disincentive to pharmaceuticals.
# In this project we exploit the poly-pharmacology of drugs to discover new indications via phenotypic screening of a panel of 19 well-characterized cell lines derived from solid tumors seen in children and adolescents. The goal is to identify approved drugs with previously unrecognized anticancer properties that has the potential to reveal new mechanisms and biological processes involved in carcinogenesis or drug resistance. We employed a titration-based paradigm (quantitative high-throughput screening or qHTS), where all compounds were tested at multiple concentrations for their effect on cell viability. Concentration-response curves (CRCs) were derived directly from the primary screen, and both potency and efficacy values were used to identify compounds with robust bioactivity profiles. We screened the NIH Chemical Genomics Center (NCGC) Pharmaceutical Collection (NPC) and Mechanism Interrogation Plate (MIPE) small molecule collections of approved and investigational compounds against these cell lines; and measured metabolically active cells after 48 hours of compound treatment as a proxy for cell viability.
# Assay Submitter: Nathalia J. Martinez, National Center for Advancing Translational Sciences, National Institutes of Health, Rockville, MD, USA; email: natalia.martinez@nih.gov
# [1] Shen, M et al. Quantitative high-throughput phenotypic screening of pediatric cancer cell lines identifies multiple opportunities for drug repurposing. Oncotarget 2017 Dec 19;9(4):4758-4772. PMID 29435139.
# The cells were obtained from University of North Carolina (UNC), Pediatric Preclinical Testing Program (PPT), and Coriell Institute (CI).
# qHTS cell viability assay:
# Cells were assayed in growth media at a density of 500-1,000 cells/well. Five microliters of cells were dispensed into 1,536-well, white, solid-bottom, TC-treated plates (Greiner Bio One) using a multidrop dispenser and incubated at 37 degrees C, 5% CO2, under a humidified atmosphere for 5 hours. Twenty-three nanoliters of compounds and controls (neutral control DMSO or positive control bortezomib at final concentration of 2.3 µM) were subsequently transferred by Kalypsys pintool. For primary screens, the MIPE collection was tested at 11-point dilutions (final concentrations range from 0.78 nM to 46 µM) and the NPC collection at 8-point dilutions (final concentrations range from 0.59 nM to 46 µM). Compounds tested in follow-up screens were assayed at 11-point dilutions. Cells were incubated for 48 hours, followed by addition of 3 µL of CellTiter-Glo (Promega). After a 15 min incubation at room temperature, samples were analyzed for luminescence intensity using a ViewLux High-throughput CCD imager equipped with clear filters.
# Potency is the fitted concentration of half-maximal effect.
Compound,Potency,"activity change, negative = cytotoxic [%]"
Cc1ccc([N+](=O)[O-])[c]2c1[O][Hg]2,3.72 µM (active),
COC(=O)C1=CCCN(C)C1,,0.651
CCc1ccc(C2CCNCC2)cc1,,-19.9
COc1ccc(C(=O)N2CCCC2=O)cc1,,-5
ClC1=C(Cl)C2(Cl)C(CBr)CC1(Cl)C2(Cl)Cl (stereo not drawn),,-0.137
CC1Sc2c(C(=O)O)c(=O)c3cc(F)c(N4CCNCC4)cc3n21 (stereo not drawn),,-17.3
C[C@@H]1O[C@@H](O[C@@H]2C=C3CC[C@@H]4[C@H](CC[C@]5(C)[C@@H](c6ccc(=O)oc6)CC[C@]45O)[C@@]3(C)CC2)[C@H](O)[C@H](O)[C@H]1O,0.0264 µM (active),
CCCCCCCCCCCC[N+](C)(C)CCOc1ccccc1,20.9 µM (active),
O=C(O)Cc1ccccc1,,-1.28
CC[n+]1c(-c2ccccc2)c2cc(N)ccc2c2ccc(N)cc21,,-4.16
CN(C)C(=S)SSC(=S)N(C)C,11.8 µM (active),
CCCCCCCCC(=O)NCc1ccc(O)c(OC)c1,,1.15
COc1ccc2c(C(=O)c3ccc(Cl)cc3)c(C)n(CC(=O)O)c2c1,,-15.7

# Source: PubChem BioAssay (NCATS)
